Test results taken from PMC12864922, “TDP-43 directly inhibits mRNA accumulation in neurites through modulation of mRNA stability”.
In all, about 9,900 sequences were measured (“r (bound/input frequency ratio)”: median about 0.7, highest 2% from about 6.5 on). The list comes from a sample in which the highest values are over-represented; it also holds similar and randomly drawn sequences.

B1: ENSMUSG00000061578.89|Ksr2 (ssRNA)
RNA: GGGAGUUCUACAGUCCGACGAUCGCUUCGAUAUCCGCAUGCUACAAACAUCUGAUUUUAGAGGUCCCAUUCCAAGAUGGAAGUCACCGGUUGCCGCUGAGCACACAAUUCUGAAGGACAGUAGGCAGUCCUGCAGGUCUUUUUUAGCACAGGGCCUCUCUGGGGACCAGUCCCUGGCCUUCACCCUUCUCCCAUUUUGUAAGAACACUGUUCUAACUCACCUCAUGCCCACGCUACCCUGGGCAACUGGAGAACACCAUAGCGUUUCAGCUGAUGUGACAUUUGGUGUGACCUUUACCAGUUCCUCUUGCGGUCGCACUAGUGUGGAAUUCUCGGGUGUCAAGG
B2: ENSMUSG00000090935.496|Synj2bp (ssRNA)
RNA: GGGAGUUCUACAGUCCGACGAUCGCUUCGAUAUCCGCAUGCUACUUCACAUAACUAAGCCAUUCAGUACUUUUUGAAACUGACUUAGUAACAGGAGUCAUUGUAAGCUCCAUAGAAGGCAAGACGCAUUCCACAUCUUGUCUUGACCAGCAGCACUCUGGAGGCCCAGUGUCUGCUACCCUUCUUGUAUCUGAUGGCAUGGGUAACAGCUCUGCCAUGGGCCUGCUUACUUCUAGUAUUCACCUCAGGGCUUGGAAAUUGGUUUUGAAAGGCUUUUAGACAUAGAAAGUAAAACUAAUGGCAACUCUUGCGGUCGCACUAGUGUGGAAUUCUCGGGUGUCAAGG
B3: ENSMUSG00000032194.286|Kank2 (ssRNA)
RNA: GGGAGUUCUACAGUCCGACGAUCGCUUCGAUAUCCGCAUGCUAGGAUGGGUGGACGGAUGAGUGUGGGGUGGGUGGAUGGAUAAAUGAGCAAUGGAUGAGAAACUGGGUUGGCUGGUGGGUAGAUGUCAUGAUGGAGUCUUUGCACGUGUAUGAAACAGAAAACCAAACUUCAGGACAGACAGCUGCUGGUGUCUCUGGAUGCUCACAGCCUAGGGCACAUUUGAAAGGUCGUGCUCUGAGCUGAGCCCUGAGUUCCAGCCUUGUAGCCAGCAAGGGAGUUUAUUUAAGGUUCUGGAAGCAUCCUCUUGCGGUCGCACUAGUGUGGAAUUCUCGGGUGUCAAGG
B4: ENSMUSG00000058297.17|Spock2 (ssRNA)
RNA: GGGAGUUCUACAGUCCGACGAUCGCUUCGAUAUCCGCAUGCUAGUAGAUAGCCCUCGACGGCCUCGGCAGGCCAGGGUGCCGACGGCCAGAAAGACAGGCCAGAAGAGACCUGGACAACAGCAGGCAACUUAGCAAAUGGAUCCGGAAGUCAGUGCGGAGGACCCUGGCUCCAGUGGGGGAGGACUGGGGAGUGUGGCUUGUGUGUAUGUGUGAUAUGAGAUGUGUGUGUAUGAUGUGAGAUGUGAGUGUGUGAUGUGAGAUGUGUGUAUGUGAGAUGUGUGUGUGUGUGUGUGUGUGUGUGACUCUUGCGGUCGCACUAGUGUGGAAUUCUCGGGUGUCAAGG
B5: ENSMUSG00000058297.10|Spock2|191:195;199:212;221:232;246:252 (ssRNA)
RNA: GGGAGUUCUACAGUCCGACGAUCGCUUCGAUAUCCGCAUGCUAGGAGGGUGAGGCGGGUGAGGCAGAUGAUGGAGGCUACAUCUGGUAGAUAGCCCUCGACGGCCUCGGCAGGCCAGGGUGCCGACGGCCAGAAAGACAGGCCAGAAGAGACCUGGACAACAGCAGGCAACUUAGCAAAUGGAUCCGGAAGUCAGUGCGGAGGACCCUGGCUCCAGUGGGGGAGGACUGGGGACACACGCUACACACAUACACACAUAUGAGAACACACACAUACAUGUGAGAUGUGACACACACAUGUGAGACUCUUGCGGUCGCACUAGUGUGGAAUUCUCGGGUGUCAAGG
B6: ENSMUSG00000058297.12|Spock2|179:183;187:200;209:220;234:240;249:258 (ssRNA)
RNA: GGGAGUUCUACAGUCCGACGAUCGCUUCGAUAUCCGCAUGCUAGGGUGAGGCAGAUGAUGGAGGCUACAUCUGGUAGAUAGCCCUCGACGGCCUCGGCAGGCCAGGGUGCCGACGGCCAGAAAGACAGGCCAGAAGAGACCUGGACAACAGCAGGCAACUUAGCAAAUGGAUCCGGAAGUCAGUGCGGAGGACCCUGGCUCCAGUGGGGGAGGACUGGGGACACACGCUACACACAUACACACAUAUGAGAACACACACAUACAUGUGAGAUGUGACACACACAUGUGAGAACACACAUACUGCUCUUGCGGUCGCACUAGUGUGGAAUUCUCGGGUGUCAAGG
B7: ENSMUSG00000058297.13|Spock2|173:177;181:194;203:214;228:234;243:252 (ssRNA)
RNA: GGGAGUUCUACAGUCCGACGAUCGCUUCGAUAUCCGCAUGCUAGGCAGAUGAUGGAGGCUACAUCUGGUAGAUAGCCCUCGACGGCCUCGGCAGGCCAGGGUGCCGACGGCCAGAAAGACAGGCCAGAAGAGACCUGGACAACAGCAGGCAACUUAGCAAAUGGAUCCGGAAGUCAGUGCGGAGGACCCUGGCUCCAGUGGGGGAGGACUGGGGACACACGCUACACACAUACACACAUAUGAGAACACACACAUACAUGUGAGAUGUGACACACACAUGUGAGAACACACAUACUGAGAUGUCUCUUGCGGUCGCACUAGUGUGGAAUUCUCGGGUGUCAAGG
B8: ENSMUSG00000058297.7|Spock2|209:213;217:230;239:250 (ssRNA)
RNA: GGGAGUUCUACAGUCCGACGAUCGCUUCGAUAUCCGCAUGCUAGGAGGAGGCCGAGGAGGAGGAGGGUGAGGCGGGUGAGGCAGAUGAUGGAGGCUACAUCUGGUAGAUAGCCCUCGACGGCCUCGGCAGGCCAGGGUGCCGACGGCCAGAAAGACAGGCCAGAAGAGACCUGGACAACAGCAGGCAACUUAGCAAAUGGAUCCGGAAGUCAGUGCGGAGGACCCUGGCUCCAGUGGGGGAGGACUGGGGACACACGCUACACACAUACACACAUAUGAGAACACACACAUACAUGUGAGAUGCUCUUGCGGUCGCACUAGUGUGGAAUUCUCGGGUGUCAAGG
B9: ENSMUSG00000058297.4|Spock2|227:231;235:248 (ssRNA)
RNA: GGGAGUUCUACAGUCCGACGAUCGCUUCGAUAUCCGCAUGCUAGGAGACAGAAGAGGCAGGGGAGGAGGCCGAGGAGGAGGAGGGUGAGGCGGGUGAGGCAGAUGAUGGAGGCUACAUCUGGUAGAUAGCCCUCGACGGCCUCGGCAGGCCAGGGUGCCGACGGCCAGAAAGACAGGCCAGAAGAGACCUGGACAACAGCAGGCAACUUAGCAAAUGGAUCCGGAAGUCAGUGCGGAGGACCCUGGCUCCAGUGGGGGAGGACUGGGGACACACGCUACACACAUACACACAUAUGAGAUGUGCUCUUGCGGUCGCACUAGUGUGGAAUUCUCGGGUGUCAAGG
B10: ENSMUSG00000058297.13|Spock2 (ssRNA)
RNA: GGGAGUUCUACAGUCCGACGAUCGCUUCGAUAUCCGCAUGCUAGGCAGAUGAUGGAGGCUACAUCUGGUAGAUAGCCCUCGACGGCCUCGGCAGGCCAGGGUGCCGACGGCCAGAAAGACAGGCCAGAAGAGACCUGGACAACAGCAGGCAACUUAGCAAAUGGAUCCGGAAGUCAGUGCGGAGGACCCUGGCUCCAGUGGGGGAGGACUGGGGAGUGUGGCUUGUGUGUAUGUGUGAUAUGAGAUGUGUGUGUAUGAUGUGAGAUGUGAGUGUGUGAUGUGAGAUGUGUGUAUGUGAGAUGUCUCUUGCGGUCGCACUAGUGUGGAAUUCUCGGGUGUCAAGG
B11: ENSMUSG00000058297.12|Spock2 (ssRNA)
RNA: GGGAGUUCUACAGUCCGACGAUCGCUUCGAUAUCCGCAUGCUAGGGUGAGGCAGAUGAUGGAGGCUACAUCUGGUAGAUAGCCCUCGACGGCCUCGGCAGGCCAGGGUGCCGACGGCCAGAAAGACAGGCCAGAAGAGACCUGGACAACAGCAGGCAACUUAGCAAAUGGAUCCGGAAGUCAGUGCGGAGGACCCUGGCUCCAGUGGGGGAGGACUGGGGAGUGUGGCUUGUGUGUAUGUGUGAUAUGAGAUGUGUGUGUAUGAUGUGAGAUGUGAGUGUGUGAUGUGAGAUGUGUGUAUGUGCUCUUGCGGUCGCACUAGUGUGGAAUUCUCGGGUGUCAAGG
B12: ENSMUSG00000058297.17|Spock2|149:153;157:170;179:190;204:210;219:228;234:259 (ssRNA)
RNA: GGGAGUUCUACAGUCCGACGAUCGCUUCGAUAUCCGCAUGCUAGUAGAUAGCCCUCGACGGCCUCGGCAGGCCAGGGUGCCGACGGCCAGAAAGACAGGCCAGAAGAGACCUGGACAACAGCAGGCAACUUAGCAAAUGGAUCCGGAAGUCAGUGCGGAGGACCCUGGCUCCAGUGGGGGAGGACUGGGGACACACGCUACACACAUACACACAUAUGAGAACACACACAUACAUGUGAGAUGUGACACACACAUGUGAGAACACACAUACUGAGAACACACACACACACACACACACACACACUCUUGCGGUCGCACUAGUGUGGAAUUCUCGGGUGUCAAGG

Each binder was assayed against TDP-43 (Homo sapiens, UniProt Q13148 1-414) (assay: RNA Bind-n-Seq with designed 260-mer pool; 25 mM Tris-HCl, 150 mM KCl, 3 mM MgCl2, BSA (printed 500 mg/mL), 20 units/mL SUPERase IN; pH not stated; 500 nM RNA pool, 1 h, 4 C; TDP-43 5, 50, 500 nM; high values mean tight binding). Conditions: protein: recombinant; tags: SBP (GST cleaved off with PreScission; pGEX-GST-SBP).
In short: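 Recombinant SBP-tagged TDP-43 at 5, 50 or 500 nM was captured on streptavidin beads, then incubated 1 h at 4 °C with 500 nM of an in vitro-transcribed 260-nt 3′ UTR oligo pool in 25 mM Tris-HCl, 150 mM KCl, 3 mM MgCl2, BSA and SUPERase IN. Bound RNA was washed, eluted with biotin, reverse transcribed, PCR-amplified and sequenced. Binding is R, each oligo's mapped-read-normalized abundance in the bound sample divided by its abundance in input. Duplicates used two independent protein batches.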

Sequence of TDP-43 (Q13148 whole entry): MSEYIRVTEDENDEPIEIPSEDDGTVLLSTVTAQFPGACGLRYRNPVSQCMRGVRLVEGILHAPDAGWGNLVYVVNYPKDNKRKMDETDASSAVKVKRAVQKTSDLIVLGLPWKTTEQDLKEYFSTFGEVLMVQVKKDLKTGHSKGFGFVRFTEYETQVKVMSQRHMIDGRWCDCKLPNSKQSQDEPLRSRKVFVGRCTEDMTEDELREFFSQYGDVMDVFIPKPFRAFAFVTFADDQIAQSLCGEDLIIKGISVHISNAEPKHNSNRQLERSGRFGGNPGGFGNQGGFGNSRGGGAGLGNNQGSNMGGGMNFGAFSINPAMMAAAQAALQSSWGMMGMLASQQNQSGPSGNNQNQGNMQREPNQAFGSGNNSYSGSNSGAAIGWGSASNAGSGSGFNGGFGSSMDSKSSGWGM

| Binder | binding signal |
| --- | --- |
| B1 | 0.288 R (bound/input frequency ratio) |
| B2 | 0.243 R (bound/input frequency ratio) |
| B3 | 5.11 R (bound/input frequency ratio) |
| B4 | 8.62 R (bound/input frequency ratio) |
| B5 | 2.04 R (bound/input frequency ratio) |
| B6 | 2.28 R (bound/input frequency ratio) |
| B7 | 2.37 R (bound/input frequency ratio) |
| B8 | 2.55 R (bound/input frequency ratio) |
| B9 | 2.44 R (bound/input frequency ratio) |
| B10 | 7.72 R (bound/input frequency ratio) |
| B11 | 8.09 R (bound/input frequency ratio) |
| B12 | 2.9 R (bound/input frequency ratio) |
